Source: article PMC7862700, “An all-to-all approach to the identification of sequence-specific readers for epigenetic DNA modifications on cytosine”

What was measured:
Assay in all cases: DAPPL (digital affinity profiling via proximity ligation, sequencing); 10 mM Tris-HCl pH 7.5, 50 mM NaCl, 1 mM DTT, 4% glycerol, room temperature, 30 min; GST-TFs on glutathione beads, 16-mer random dsDNA library, 0.1% formaldehyde crosslink after washing; high values mean tight binding
FEV = biological target: T1, FEV (Homo sapiens, UniProt Q99581 1-238); details: protein: recombinant; tags: N-terminal GST; dsDNA, one strand shown
T1 sequence: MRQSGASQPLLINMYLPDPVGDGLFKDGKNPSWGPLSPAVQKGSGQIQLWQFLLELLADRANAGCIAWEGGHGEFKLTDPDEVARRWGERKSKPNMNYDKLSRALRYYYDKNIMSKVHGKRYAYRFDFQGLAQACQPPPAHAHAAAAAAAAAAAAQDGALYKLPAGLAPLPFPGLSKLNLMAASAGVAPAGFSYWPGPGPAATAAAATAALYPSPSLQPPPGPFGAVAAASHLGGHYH
Outline: (§1)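 Binding signal is given per hexamer as its read frequency for a factor divided by its frequency in the tag-only sample. GST-fused human transcription factors were expressed in yeast, captured on glutathione beads, barcoded with DNA and pooled with that sample, then incubated with 200 nmole of a 16-mer random double-stranded DNA library in Tris/NaCl/DTT/glycerol buffer for 30 min at room temperature. The pools were then washed, crosslinked, proximity-ligated, amplified by PCR and sequenced on an Illumina NextSeq500.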

ETV5 = ETV5 (Homo sapiens, UniProt P41161 1-510); details: protein: recombinant; tags: N-terminal GST; dsDNA, one strand shown
Chain of ETV5 (P41161 whole entry): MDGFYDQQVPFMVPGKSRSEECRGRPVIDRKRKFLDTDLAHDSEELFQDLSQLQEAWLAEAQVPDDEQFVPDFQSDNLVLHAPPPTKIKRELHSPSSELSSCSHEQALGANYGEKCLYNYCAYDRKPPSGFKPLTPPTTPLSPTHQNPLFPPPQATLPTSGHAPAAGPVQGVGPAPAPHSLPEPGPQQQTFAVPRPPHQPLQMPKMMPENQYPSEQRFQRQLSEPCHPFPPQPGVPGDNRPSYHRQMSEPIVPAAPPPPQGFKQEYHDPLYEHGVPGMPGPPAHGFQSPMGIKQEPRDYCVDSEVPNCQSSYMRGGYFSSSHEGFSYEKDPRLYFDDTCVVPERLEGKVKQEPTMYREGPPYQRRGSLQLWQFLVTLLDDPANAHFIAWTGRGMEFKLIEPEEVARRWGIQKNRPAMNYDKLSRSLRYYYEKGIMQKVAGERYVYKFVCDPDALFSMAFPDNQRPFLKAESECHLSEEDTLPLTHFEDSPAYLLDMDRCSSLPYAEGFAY
Outline: as §1

HSF1 = HSF1 (Homo sapiens, UniProt Q00613 1-529); details: protein: recombinant; tags: N-terminal GST; chain copies: 3; dsDNA, one strand shown
Chain of HSF1 (Q00613 whole entry): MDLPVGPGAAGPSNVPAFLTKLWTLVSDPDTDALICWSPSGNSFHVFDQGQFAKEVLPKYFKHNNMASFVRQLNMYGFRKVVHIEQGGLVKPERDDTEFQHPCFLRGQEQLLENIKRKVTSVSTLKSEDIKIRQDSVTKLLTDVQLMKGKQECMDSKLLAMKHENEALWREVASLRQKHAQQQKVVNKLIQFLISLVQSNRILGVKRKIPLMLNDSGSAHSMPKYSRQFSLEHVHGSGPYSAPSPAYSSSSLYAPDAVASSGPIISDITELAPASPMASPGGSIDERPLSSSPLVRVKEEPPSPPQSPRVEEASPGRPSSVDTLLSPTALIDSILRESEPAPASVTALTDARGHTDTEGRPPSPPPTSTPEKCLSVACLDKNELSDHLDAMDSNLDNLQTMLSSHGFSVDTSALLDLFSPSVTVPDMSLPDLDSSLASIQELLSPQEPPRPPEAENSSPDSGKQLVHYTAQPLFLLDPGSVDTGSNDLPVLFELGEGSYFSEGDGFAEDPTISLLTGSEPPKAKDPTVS
Outline: as §1

SPIC = biological target: T2, SPIC (Homo sapiens, UniProt Q8N5J4 1-248); details: protein: recombinant; tags: N-terminal GST; dsDNA, one strand shown
T2 sequence: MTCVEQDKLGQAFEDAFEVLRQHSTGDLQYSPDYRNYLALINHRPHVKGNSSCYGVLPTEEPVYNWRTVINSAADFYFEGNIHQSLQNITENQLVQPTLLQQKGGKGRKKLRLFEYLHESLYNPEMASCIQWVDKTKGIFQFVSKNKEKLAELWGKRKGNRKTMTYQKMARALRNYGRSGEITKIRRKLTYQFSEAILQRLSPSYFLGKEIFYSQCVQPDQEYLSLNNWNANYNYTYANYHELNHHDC
Outline: as §1

ELF4 = ELF4 (Homo sapiens, UniProt Q99607 1-663); details: protein: recombinant; tags: N-terminal GST; dsDNA, one strand shown
Chain of ELF4 (Q99607 whole entry): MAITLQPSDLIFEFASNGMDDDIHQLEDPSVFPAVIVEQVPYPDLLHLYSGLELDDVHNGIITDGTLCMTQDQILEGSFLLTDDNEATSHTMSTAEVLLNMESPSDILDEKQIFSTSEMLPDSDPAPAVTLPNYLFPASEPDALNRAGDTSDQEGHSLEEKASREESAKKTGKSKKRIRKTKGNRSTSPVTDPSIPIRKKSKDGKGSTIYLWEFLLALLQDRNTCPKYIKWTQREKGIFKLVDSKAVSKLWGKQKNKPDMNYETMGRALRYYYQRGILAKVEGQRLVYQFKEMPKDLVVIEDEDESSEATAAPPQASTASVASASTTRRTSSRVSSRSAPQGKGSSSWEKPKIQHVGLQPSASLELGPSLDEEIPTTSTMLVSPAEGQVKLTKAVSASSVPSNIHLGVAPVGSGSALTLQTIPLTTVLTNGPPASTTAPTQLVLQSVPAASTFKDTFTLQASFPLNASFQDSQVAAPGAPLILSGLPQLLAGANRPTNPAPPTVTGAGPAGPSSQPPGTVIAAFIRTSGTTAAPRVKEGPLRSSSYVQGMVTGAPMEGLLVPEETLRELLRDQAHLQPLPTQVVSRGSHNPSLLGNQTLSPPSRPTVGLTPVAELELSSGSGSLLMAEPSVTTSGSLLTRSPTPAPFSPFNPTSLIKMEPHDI
Outline: as §1

ELK4 = biological target: T3, ELK4 (Homo sapiens, UniProt P28324-2 1-405); details: protein: recombinant; tags: N-terminal GST; dsDNA, one strand shown
T3 sequence: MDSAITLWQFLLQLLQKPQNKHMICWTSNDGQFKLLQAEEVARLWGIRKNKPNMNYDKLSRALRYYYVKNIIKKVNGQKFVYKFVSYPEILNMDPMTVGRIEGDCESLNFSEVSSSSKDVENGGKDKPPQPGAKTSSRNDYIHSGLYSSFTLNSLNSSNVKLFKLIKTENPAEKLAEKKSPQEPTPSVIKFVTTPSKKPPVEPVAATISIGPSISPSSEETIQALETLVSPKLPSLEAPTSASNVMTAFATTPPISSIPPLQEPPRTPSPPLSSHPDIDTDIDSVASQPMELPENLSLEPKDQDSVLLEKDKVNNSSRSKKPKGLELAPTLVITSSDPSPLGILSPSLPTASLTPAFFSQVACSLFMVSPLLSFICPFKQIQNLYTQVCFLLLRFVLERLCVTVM
Outline: as §1

ETV2 = biological target: T4, ETV2 (Homo sapiens, UniProt O00321 1-342); details: protein: recombinant; tags: N-terminal GST; dsDNA, one strand shown
T4 sequence: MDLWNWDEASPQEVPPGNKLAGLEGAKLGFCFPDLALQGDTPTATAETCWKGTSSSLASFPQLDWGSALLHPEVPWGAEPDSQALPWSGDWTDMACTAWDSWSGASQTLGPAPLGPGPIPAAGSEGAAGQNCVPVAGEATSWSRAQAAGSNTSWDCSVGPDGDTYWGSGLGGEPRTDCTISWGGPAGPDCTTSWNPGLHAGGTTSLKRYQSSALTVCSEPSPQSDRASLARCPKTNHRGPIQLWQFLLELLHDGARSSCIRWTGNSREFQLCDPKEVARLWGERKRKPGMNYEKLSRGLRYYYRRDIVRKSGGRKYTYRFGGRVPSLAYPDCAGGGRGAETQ
Outline: as §1

ELF3 = biological target: T5, ELF3 (Homo sapiens, UniProt P78545 1-371); details: protein: recombinant; tags: N-terminal GST; dsDNA, one strand shown
T5 sequence: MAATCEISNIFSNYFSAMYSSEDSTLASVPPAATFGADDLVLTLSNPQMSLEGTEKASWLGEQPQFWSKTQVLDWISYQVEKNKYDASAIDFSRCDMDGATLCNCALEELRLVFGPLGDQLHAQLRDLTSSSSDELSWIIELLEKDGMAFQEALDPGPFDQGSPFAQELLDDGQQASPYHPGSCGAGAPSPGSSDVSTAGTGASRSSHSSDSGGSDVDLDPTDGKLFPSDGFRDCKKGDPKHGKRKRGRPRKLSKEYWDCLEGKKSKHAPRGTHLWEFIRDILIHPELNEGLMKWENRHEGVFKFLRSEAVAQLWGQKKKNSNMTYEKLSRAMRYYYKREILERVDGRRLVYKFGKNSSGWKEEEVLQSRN
Outline: as §1

CRX = CRX (Homo sapiens, UniProt O43186 1-299); details: protein: recombinant; tags: N-terminal GST; dsDNA, one strand shown
Chain of CRX (O43186 whole entry): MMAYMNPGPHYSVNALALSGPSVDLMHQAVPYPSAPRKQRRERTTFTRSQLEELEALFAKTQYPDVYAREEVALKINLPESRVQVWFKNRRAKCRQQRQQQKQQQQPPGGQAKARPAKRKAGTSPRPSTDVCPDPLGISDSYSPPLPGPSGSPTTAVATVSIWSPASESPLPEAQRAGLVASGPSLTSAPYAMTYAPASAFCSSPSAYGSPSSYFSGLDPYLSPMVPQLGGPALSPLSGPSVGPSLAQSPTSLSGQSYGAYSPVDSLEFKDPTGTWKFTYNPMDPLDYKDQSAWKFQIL
Outline: as §1

ETV1 = ETV1 (Homo sapiens, UniProt P50549 1-477); details: protein: recombinant; tags: N-terminal GST; dsDNA, one strand shown
Chain of ETV1 (P50549 whole entry): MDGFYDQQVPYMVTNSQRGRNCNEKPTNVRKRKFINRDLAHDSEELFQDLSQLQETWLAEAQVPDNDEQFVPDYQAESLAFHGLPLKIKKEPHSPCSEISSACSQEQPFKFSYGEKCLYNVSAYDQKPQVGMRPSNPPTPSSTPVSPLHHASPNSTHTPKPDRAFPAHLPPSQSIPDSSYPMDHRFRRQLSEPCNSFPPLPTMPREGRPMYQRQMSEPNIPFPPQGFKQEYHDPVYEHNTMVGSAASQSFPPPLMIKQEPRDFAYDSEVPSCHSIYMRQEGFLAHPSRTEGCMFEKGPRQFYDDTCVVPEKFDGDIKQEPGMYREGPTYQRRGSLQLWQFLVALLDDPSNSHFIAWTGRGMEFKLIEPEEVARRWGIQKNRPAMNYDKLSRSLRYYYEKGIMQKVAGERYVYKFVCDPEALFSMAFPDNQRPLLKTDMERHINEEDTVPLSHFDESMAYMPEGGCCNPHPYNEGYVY
Outline: as §1

ERF = biological target: T6, ERF (Homo sapiens, UniProt P50548 1-548); details: protein: recombinant; tags: N-terminal GST; dsDNA, one strand shown
T6 sequence: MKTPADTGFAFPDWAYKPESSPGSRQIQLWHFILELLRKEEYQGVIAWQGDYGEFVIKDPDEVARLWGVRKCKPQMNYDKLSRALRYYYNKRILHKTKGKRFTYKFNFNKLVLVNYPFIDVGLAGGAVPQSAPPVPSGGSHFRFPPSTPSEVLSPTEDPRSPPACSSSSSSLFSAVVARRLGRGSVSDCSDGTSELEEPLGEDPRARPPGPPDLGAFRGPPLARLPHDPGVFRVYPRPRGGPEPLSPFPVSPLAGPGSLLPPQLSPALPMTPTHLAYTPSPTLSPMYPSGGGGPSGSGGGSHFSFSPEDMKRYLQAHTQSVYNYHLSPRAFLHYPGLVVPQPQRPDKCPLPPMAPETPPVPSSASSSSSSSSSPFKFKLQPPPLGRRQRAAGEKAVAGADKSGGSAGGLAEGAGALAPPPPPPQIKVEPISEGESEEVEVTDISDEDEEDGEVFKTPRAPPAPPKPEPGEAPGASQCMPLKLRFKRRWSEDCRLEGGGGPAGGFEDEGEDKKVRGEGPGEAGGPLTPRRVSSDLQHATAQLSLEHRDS
Outline: as §1

ETV3L = biological target: T7, ETV3L (Homo sapiens, UniProt Q6ZN32 1-361); details: protein: recombinant; tags: N-terminal GST; dsDNA, one strand shown
T7 sequence: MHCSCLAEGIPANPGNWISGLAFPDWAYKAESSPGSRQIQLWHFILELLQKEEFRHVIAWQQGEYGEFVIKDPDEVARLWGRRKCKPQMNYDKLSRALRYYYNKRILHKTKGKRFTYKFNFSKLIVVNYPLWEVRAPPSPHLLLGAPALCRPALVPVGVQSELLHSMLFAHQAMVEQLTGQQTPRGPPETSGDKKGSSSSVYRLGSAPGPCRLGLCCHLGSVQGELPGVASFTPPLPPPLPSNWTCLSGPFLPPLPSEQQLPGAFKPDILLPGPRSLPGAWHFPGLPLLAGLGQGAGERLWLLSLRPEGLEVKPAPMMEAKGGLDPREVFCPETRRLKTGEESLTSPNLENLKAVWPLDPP
Outline: as §1

ETS2 = biological target: T8, ETS2 (Homo sapiens, UniProt P15036 1-469); details: protein: recombinant; tags: N-terminal GST; dsDNA, one strand shown
T8 sequence: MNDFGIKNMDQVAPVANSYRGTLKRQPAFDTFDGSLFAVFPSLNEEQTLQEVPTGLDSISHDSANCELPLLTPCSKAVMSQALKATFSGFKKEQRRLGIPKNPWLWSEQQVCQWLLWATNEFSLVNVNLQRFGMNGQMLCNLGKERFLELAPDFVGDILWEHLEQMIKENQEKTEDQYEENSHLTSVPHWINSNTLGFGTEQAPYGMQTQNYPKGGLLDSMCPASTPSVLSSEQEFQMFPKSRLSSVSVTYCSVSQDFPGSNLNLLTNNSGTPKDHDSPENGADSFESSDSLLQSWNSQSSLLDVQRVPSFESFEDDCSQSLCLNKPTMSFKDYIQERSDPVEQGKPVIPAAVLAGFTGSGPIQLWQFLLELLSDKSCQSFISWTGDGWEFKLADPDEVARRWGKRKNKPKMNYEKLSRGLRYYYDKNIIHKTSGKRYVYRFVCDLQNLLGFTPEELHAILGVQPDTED
Outline: as §1

SPDEF = biological target: T9, SPDEF (Homo sapiens, UniProt O95238 1-335); details: protein: recombinant; tags: N-terminal GST; dsDNA, one strand shown
T9 sequence: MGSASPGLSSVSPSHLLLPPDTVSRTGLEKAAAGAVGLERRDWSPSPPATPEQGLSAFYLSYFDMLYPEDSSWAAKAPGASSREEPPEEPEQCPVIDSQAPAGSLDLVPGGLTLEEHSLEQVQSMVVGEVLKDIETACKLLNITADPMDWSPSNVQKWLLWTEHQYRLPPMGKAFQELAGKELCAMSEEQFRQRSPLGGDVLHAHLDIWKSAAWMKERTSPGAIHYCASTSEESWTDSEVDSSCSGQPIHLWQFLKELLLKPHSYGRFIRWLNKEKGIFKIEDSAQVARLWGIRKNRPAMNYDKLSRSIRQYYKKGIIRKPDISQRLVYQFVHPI
Outline: as §1

ETV7 = biological target: T10, ETV7 (Homo sapiens, UniProt Q9Y603 1-341); details: protein: recombinant; tags: N-terminal GST; dsDNA, one strand shown
T10 sequence: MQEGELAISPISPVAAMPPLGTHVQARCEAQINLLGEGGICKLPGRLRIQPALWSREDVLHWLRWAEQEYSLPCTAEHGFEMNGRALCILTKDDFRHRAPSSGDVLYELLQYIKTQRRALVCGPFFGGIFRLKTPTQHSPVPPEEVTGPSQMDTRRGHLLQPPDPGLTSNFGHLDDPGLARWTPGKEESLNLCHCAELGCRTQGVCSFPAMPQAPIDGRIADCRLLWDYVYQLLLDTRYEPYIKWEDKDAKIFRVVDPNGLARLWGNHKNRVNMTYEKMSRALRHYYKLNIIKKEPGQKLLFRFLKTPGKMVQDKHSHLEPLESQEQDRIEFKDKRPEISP
Outline: as §1

ELF5 = biological target: T11, ELF5 (Homo sapiens, UniProt Q9UKW6-2 1-255); details: protein: recombinant; tags: N-terminal GST; dsDNA, one strand shown
T11 sequence: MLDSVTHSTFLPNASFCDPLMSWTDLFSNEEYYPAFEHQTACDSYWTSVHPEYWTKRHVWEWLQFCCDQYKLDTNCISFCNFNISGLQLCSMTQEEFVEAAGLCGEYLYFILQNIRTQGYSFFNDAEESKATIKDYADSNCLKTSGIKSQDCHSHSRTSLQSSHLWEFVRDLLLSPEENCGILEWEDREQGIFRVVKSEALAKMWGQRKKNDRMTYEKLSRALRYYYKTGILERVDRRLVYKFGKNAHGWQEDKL
Outline: as §1

ETV3 = biological target: T12, ETV3 (Homo sapiens, UniProt P41162-2 1-143); details: protein: recombinant; tags: N-terminal GST; dsDNA, one strand shown
T12 sequence: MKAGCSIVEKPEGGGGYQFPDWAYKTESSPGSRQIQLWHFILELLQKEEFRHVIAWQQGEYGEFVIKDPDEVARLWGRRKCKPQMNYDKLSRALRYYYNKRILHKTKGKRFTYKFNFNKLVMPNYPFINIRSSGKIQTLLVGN
Outline: as §1

ETV6 = ETV6 (Homo sapiens, UniProt P41212 1-452); details: protein: recombinant; tags: N-terminal GST; dsDNA, one strand shown
Chain of ETV6 (P41212 whole entry): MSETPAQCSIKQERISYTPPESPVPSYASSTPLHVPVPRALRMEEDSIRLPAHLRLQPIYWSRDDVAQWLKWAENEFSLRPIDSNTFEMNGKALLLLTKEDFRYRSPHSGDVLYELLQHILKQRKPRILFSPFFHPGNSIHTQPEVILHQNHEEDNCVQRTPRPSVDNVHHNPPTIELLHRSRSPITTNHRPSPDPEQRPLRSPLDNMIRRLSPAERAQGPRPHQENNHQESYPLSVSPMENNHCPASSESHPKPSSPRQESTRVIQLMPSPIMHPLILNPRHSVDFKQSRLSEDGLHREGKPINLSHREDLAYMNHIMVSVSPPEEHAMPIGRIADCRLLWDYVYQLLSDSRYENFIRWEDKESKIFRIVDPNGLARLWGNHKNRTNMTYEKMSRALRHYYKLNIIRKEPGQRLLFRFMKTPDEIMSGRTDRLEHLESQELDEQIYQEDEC
Outline: as §1

## ATATTC
FEV
  binding signal: 1.19 fold enrichment (6-mer frequency, TF over GST control)
ETV5
  binding signal: 1.27 fold enrichment (6-mer frequency, TF over GST control)
HSF1
  binding signal: 2.2 fold enrichment (6-mer frequency, TF over GST control)
SPIC
  binding signal: 1.3 fold enrichment (6-mer frequency, TF over GST control)
ELF4
  binding signal: 1.29 fold enrichment (6-mer frequency, TF over GST control)
ELK4
  binding signal: 1.31 fold enrichment (6-mer frequency, TF over GST control)
ETV2
  binding signal: 1.22 fold enrichment (6-mer frequency, TF over GST control)
ELF3
  binding signal: 1.38 fold enrichment (6-mer frequency, TF over GST control)
CRX
  binding signal: 1.51 fold enrichment (6-mer frequency, TF over GST control)
ETV1
  binding signal: 1.26 fold enrichment (6-mer frequency, TF over GST control)
ERF
  binding signal: 1.08 fold enrichment (6-mer frequency, TF over GST control)
ETV3L
  binding signal: 1.35 fold enrichment (6-mer frequency, TF over GST control)
ETS2
  binding signal: 1.2 fold enrichment (6-mer frequency, TF over GST control)
SPDEF
  binding signal: 1.26 fold enrichment (6-mer frequency, TF over GST control)
ETV7
  binding signal: 1.24 fold enrichment (6-mer frequency, TF over GST control)
ELF5
  binding signal: 1.31 fold enrichment (6-mer frequency, TF over GST control)
ETV3
  binding signal: 1.19 fold enrichment (6-mer frequency, TF over GST control)
ETV6
  binding signal: 1.32 fold enrichment (6-mer frequency, TF over GST control)
